Test results reported in PubChem BioAssay (NCI).
This is part of a sample that, as a whole, favours compounds with a hit. Of some 83,000 tested, about 20% had one in any assay.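 The test compound was applied at a single concentration to cells in 96-well plates for 48 hours, and percent growth was recorded.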 The source made the active and inactive calls. Rule for the calls: active = growth percent below 10; inactive = the rest.

Key:
Test in all cases: NCI-60 one-dose screen, 48 h (100 = growth as untreated, 0 = no growth, -100 = all killed)
Settings in all cases: 10 µM
K-562 leukemia = tested on: K-562 leukemia
MDA-MB-231 breast = tested on: MDA-MB-231 breast
SF-268 CNS = tested on: SF-268 CNS
SF-295 CNS = tested on: SF-295 CNS
SF-539 CNS = tested on: SF-539 CNS
UACC-257 melanoma = tested on: UACC-257 melanoma
M14 melanoma = tested on: M14 melanoma
HCT-15 colon = tested on: HCT-15 colon
HT29 colon = tested on: HT29 colon
SNB-75 CNS = tested on: SNB-75 CNS
SNB-19 CNS = tested on: SNB-19 CNS
U251 CNS = tested on: U251 CNS
PC-3 prostate = tested on: PC-3 prostate
SK-MEL-5 melanoma = tested on: SK-MEL-5 melanoma
UACC-62 melanoma = tested on: UACC-62 melanoma
LOX IMVI melanoma = tested on: LOX IMVI melanoma
SK-MEL-28 melanoma = tested on: SK-MEL-28 melanoma
DU-145 prostate = tested on: DU-145 prostate
MALME-3M melanoma = tested on: MALME-3M melanoma
RXF 393 renal = tested on: RXF 393 renal

Compound	growth (K-562 leukemia)	growth (MDA-MB-231 breast)	growth (SF-268 CNS)	growth (SF-295 CNS)	growth (SF-539 CNS)	growth (UACC-257 melanoma)	growth (M14 melanoma)	growth (HCT-15 colon)	growth (HT29 colon)	growth (SNB-75 CNS)	growth (SNB-19 CNS)	growth (U251 CNS)	growth (PC-3 prostate)	growth (SK-MEL-5 melanoma)	growth (UACC-62 melanoma)	growth (LOX IMVI melanoma)	growth (SK-MEL-28 melanoma)	growth (DU-145 prostate)	growth (MALME-3M melanoma)	growth (RXF 393 renal)
O=C(N/N=C/c1ccc([N+](=O)[O-])cc1)c1ccccc1Nc1cccc(C(F)(F)F)c1	107% (inactive)	80.5% (inactive)	98.4% (inactive)	105% (inactive)	60.7% (inactive)	95.5% (inactive)	86.4% (inactive)	98.6% (inactive)	69.8% (inactive)	87.1% (inactive)	105% (inactive)	89.2% (inactive)	91% (inactive)	83.1% (inactive)	90.8% (inactive)	98.1% (inactive)	91.7% (inactive)			
Cc1cc(Cl)ccc1Nc1nc(C(F)(F)F)ccc1C(=O)N/N=C/c1cccc(O)c1	20.7% (inactive)	39.7% (inactive)	39.3% (inactive)	6.71% (active)	23.5% (inactive)	44.1% (inactive)	43.9% (inactive)	23% (inactive)	23.7% (inactive)	28.9% (inactive)	63.5% (inactive)		29.7% (inactive)	-52.1% (active)	38.7% (inactive)	35.9% (inactive)	52.4% (inactive)			
COc1ccc(Cl)cc1Nc1nc(C(F)(F)F)ccc1C(=O)N/N=C/c1ccc(Cl)cc1	28.6% (inactive)	30.5% (inactive)	37.2% (inactive)	18.5% (inactive)	34% (inactive)	43.3% (inactive)		25.4% (inactive)	25.2% (inactive)	33.8% (inactive)	60.2% (inactive)	29.9% (inactive)	34.6% (inactive)	24.3% (inactive)	24.1% (inactive)	26.7% (inactive)	51.2% (inactive)			
COc1ccc(C(=O)CC(CC(=O)c2ccc(OC)cc2)c2c(C)nn(-c3ccccc3)c2Cl)cc1		90.9% (inactive)	101% (inactive)	92.2% (inactive)		118% (inactive)	90.5% (inactive)	100% (inactive)	87% (inactive)	91.3% (inactive)	93.3% (inactive)	102% (inactive)	85.6% (inactive)	90.2% (inactive)	88.3% (inactive)	83.3% (inactive)		110% (inactive)	92.4% (inactive)	98.4% (inactive)
